PubChem BioAssay AID1529 (NMMLSC, 2009)
Out of some 290,000 compounds screened, about 4,200 (1.4%) were called active. For the sample, actives were picked, then their nearest neighbours and some compounds at random. Values without a mark were called inactive.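 The calls were made as follows: active = binding response more than 3 SD above or below the average of its plate-row segment, actives on both sides; inconclusive = wells at one plate position flagged as instrument error; inactive = the rest.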

Target: Mitogen-activated protein kinase kinase kinase 3 (Homo sapiens) (UniProt Q99759)
Sequence (Q99759 whole entry, looked up): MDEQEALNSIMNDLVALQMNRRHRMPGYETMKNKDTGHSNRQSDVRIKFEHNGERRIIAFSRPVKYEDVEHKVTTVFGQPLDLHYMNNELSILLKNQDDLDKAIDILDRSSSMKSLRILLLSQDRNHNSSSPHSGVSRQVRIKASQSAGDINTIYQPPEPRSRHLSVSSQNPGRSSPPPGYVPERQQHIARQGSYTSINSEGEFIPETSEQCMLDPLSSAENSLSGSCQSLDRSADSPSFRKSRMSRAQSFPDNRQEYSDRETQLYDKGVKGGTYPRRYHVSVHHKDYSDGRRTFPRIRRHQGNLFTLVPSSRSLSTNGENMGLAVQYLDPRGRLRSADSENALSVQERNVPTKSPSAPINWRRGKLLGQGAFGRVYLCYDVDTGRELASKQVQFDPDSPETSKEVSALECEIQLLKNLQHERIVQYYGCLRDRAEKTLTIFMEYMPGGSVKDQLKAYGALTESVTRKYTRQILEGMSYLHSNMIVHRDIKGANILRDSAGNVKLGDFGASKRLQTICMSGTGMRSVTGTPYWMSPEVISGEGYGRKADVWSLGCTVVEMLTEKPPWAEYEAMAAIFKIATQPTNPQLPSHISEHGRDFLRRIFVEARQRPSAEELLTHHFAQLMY
Experiment: compounds raising or lowering MEK5 association with MEKK3 PB1 – biochemical, wildtype MEKK3, multiplex bead flow cytometry, Alexa488-MEK5, primary screen (AID 1529);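 also: Alexa488 bead fluorescence after subtracting the streptavidin-only scavenger bead signal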
Details: bead-based flow cytometry, Alexa488-MEK5 binding to MEKK3; at 10 µM; actives lie on both sides; 0 = blocked by unlabeled MEK5, 100 = vehicle

Row | Compound | binding response (% of control)
1 | CCn1cc(CN2CCN(CC(C)(C)C)C(CCO)C2)c2ccccc21 (stereo unspecified) | 107%
2 | Cc1ccccc1OCC(=O)Nc1ccc(N2CCN(C(=O)C(C)C)CC2)c(Cl)c1 | 122% (active)
3 | COC(C[C@@H]1O[C@@H]1C(=O)[C@H](C)OCc1ccccc1)OC | 98%
4 | O=C(Cc1c(F)cccc1Cl)N1CCN(C(=O)c2ccco2)CC1 | 103%
5 | COc1ccc(-c2[nH]ncc2CN(C)Cc2cc(C)[nH]n2)c(F)c1 | 102%
6 | CC1=CC(=C(C#N)c2nc3ccccc3s2)C=C(C)N1c1ccc(F)cc1F | 104%
7 | Clc1ccc(-c2nnc(SCc3nc4ccccc4s3)o2)cc1 | 150% (active)
8 | COC(=O)C(C)NC(=O)COc1ccc2ccccc2c1 (stereo unspecified) | 98%
9 | CCc1ccc(NC(=O)Cn2nnc(C(=O)NCc3ccc(OC)cc3)c2N)cc1 | 101%
10 | Cc1ccc(N(CCC(=O)O)S(=O)(=O)c2cccc(C(F)(F)F)c2)cc1 | 3% [inhibitor] (active)
11 | CC(=O)N1CCN(CC(C)(C)NS(=O)(=O)c2ccc(C)cc2)CC1 | 102%
12 | O=C(Nc1ccc(C(=O)O)cc1)/C(=C/c1ccc([N+](=O)[O-])cc1)NC(=O)c1ccccc1 | 97%
13 | O=C(NCc1cccc(Cl)c1)C1CCN(c2nnc(N3CCCC3=O)s2)CC1 | 96%
14 | CCCCC1(C(=O)OCC)NC(c2ccc(O)cc2)C2C(=O)N(c3ccccc3)C(=O)C21 (stereo unspecified) | 104%
15 | C=CCn1c(-c2sc(-c3ccccc3)nc2C)n[nH]c1=S | 99%
16 | CCC(C)(C)NC(=O)C1c2ccccc2Oc2ccccc21 | 99%
17 | COc1cccc(NC(=O)CN(C)C(=O)/C=C/c2cc(OC)ccc2OC)c1 | 151% (active)
18 | CC(C)(C)NC(=O)Cn1cnc2cc([N+](=O)[O-])ccc2c1=O | 95%
19 | COC(=O)c1cc(NC(=O)c2ccco2)ccc1N1CCOCC1 | 95%
20 | COc1cc2c(cc1OC)C(c1ccncc1)CC(=O)N2 (stereo unspecified) | 109%
21 | OCCNc1nc(Nc2ccc(Cl)c(Cl)c2)nc2ccccc12 | 111%
22 | C#CC(C)(C)NC(=O)CSc1nc2c(c(=O)n(C)c(=O)n2C)n1CCCC | 108%
23 | COc1ccccc1N1CCN(C(=O)c2ccc(S(=O)(=O)N3CCCCC3)cc2)CC1 | 102%
24 | CCO[C@H]1OC(C(=O)N2CCCCCCC2)=C[C@@H](c2ccc(C(F)(F)F)cc2)[C@@H]1CCCO | 107%

Row | Compound | binding response (% of control)
25 | COC(=O)CCNC(=O)c1ccc2[nH]c(C)c(C)c2c1 | 102%
26 | O=C(COC(=O)c1ccc(N2CCCC2=O)cc1)c1ccc(OC(F)F)cc1 | 1% [inhibitor] (active)
27 | CC1CN(C(=O)c2cc(COc3c(F)cccc3F)on2)CCN1C (stereo unspecified) | 100%
28 | COc1ccc(CCn2c(NCCCN3CCOCC3)nc3c2c(=O)[nH]c(=O)n3C)cc1 | 101%
29 | C=CCn1c(-c2ccc3[nH]c(C)c(C)c3c2)n[nH]c1=S | 105%
30 | Cc1ccc2nc(Nc3ncc4c(n3)CC(C)(C)CC4=O)nc(C)c2c1 | 102%
31 | CCc1nc2nc(C)c(NS(=O)(=O)c3ccc4c(c3)CCCC4)c(=O)n2[nH]1 | 101%
32 | Cc1ccc(S(=O)(=O)/N=S(\C)C(C)C)cc1 (stereo unspecified) | 2% [inhibitor] (active)
33 | O=C(NCc1ccccn1)C1CCN(S(=O)(=O)c2ccc(Br)cc2)CC1 | 103%
34 | COc1ccc(S(=O)(=O)N(C)CC(=O)N2CCCC2)cc1 | 101%
35 | COc1cc(/C=N/NC(=O)Cc2ccccc2)cc(OC)c1OC | 98%
36 | COc1ccc(N(CC(=O)NC(C)(C)C)C(=O)c2ccco2)cc1 | 98%
37 | Cc1cc2cc(CNC(=O)c3cccs3)ccc2[nH]1 | 73% [inhibitor] (active)
38 | CC(C)CCC(C)NC(=O)c1ccc2nccnc2c1 (stereo unspecified) | 61%
39 | COCCCNC(=S)N(CCN(C)C)Cc1cc2cc3c(cc2[nH]c1=O)OCCO3 | 101%
40 | CCCOc1ccc(Cl)cc1Nc1nc(NCCO)nc(N2CCCC2)n1 | 108%
41 | Cc1cccc(NC(=O)CN2C(=O)c3ccccc3C2=O)c1C | 110%
42 | Cc1cc(C)cc(NC(=O)CN2C(=O)c3ccccc3C2=O)c1 | 97%
43 | Cc1nnc(SCc2cccc(Cl)c2)n(N)c1=O | 98%
44 | CC(=O)c1ccc(NC(=S)NC(=O)CC(C)C)cc1 | 104%
45 | CCC(CC)COC(=O)C1=C(C)NC(=O)NC1c1ccc([N+](=O)[O-])cc1 (stereo unspecified) | 105%
46 | CCc1c(C)sc(NC(=O)c2cccs2)c1C(N)=O | 100%
47 | CCc1noc(C)c1C(=O)N1CCCC(N2CCN(c3ccc(F)cc3)CC2)C1 (stereo unspecified) | 91%
48 | FC(F)(F)c1nnc2c3ccccc3c(Cl)nn12 | 107%

Row | Compound | binding response (% of control)
49 | CCN(CC)CCCNC(=O)c1cn(C)c2ccc(S(=O)(=O)N(C)C3CCCCC3)cc2c1=O | 100%
50 | CCCCn1c(SCC(=O)NCCc2ccc(OC)c(OC)c2)nc2c1c(=O)n(C)c(=O)n2C | 0% [inhibitor] (active)
51 | COc1ccc(CNC(=O)C2(CC3CC(c4ccccc4)=NO3)CCN(C(=O)c3cccc(O)c3)CC2)cc1 (stereo unspecified) | 99%
52 | COc1cccc(/C=N/NC(=O)c2[nH]nc3c2CCc2ccccc2-3)c1O | 102%
53 | COC(=O)c1cccc(N(C(=O)CNC(=O)c2cccs2)C(C(=O)NCC2CCCO2)c2ccc(OC)c(OC)c2)c1 (stereo unspecified) | 100%
54 | CCOC(=O)c1sc2nc(C)nc(Nc3ccc(OC)c(OC)c3)c2c1C | 101%
55 | CCCc1nnc(NC(=O)CCC(=O)NC2CC2)s1 | 96%
56 | Cc1c(CN2CC[C@@H](N3CCN(c4ccccn4)CC3)[C@H](O)C2)[nH]c2ccc(F)cc12 | 104%
57 | Cc1c(C#N)c2ncn(CC#N)c(=O)c2n1-c1ccccc1 | 122% (active)
58 | CC(C)(C)NC(=O)c1cccc(NC(=O)Cc2ccc(Br)cc2)c1 | 163% (active)
59 | CCOc1ccc(C(c2c(C)[nH][nH]c2=O)c2c(C)[nH][nH]c2=O)cc1OCC | 152% (active)
60 | Cc1ccc(SCC(=O)Nc2ccc3c(c2)OCCO3)cc1 | 127%
61 | COc1ccc(OCC(=O)NNC(=O)c2cccc(C)c2)cc1 | 103%
62 | Cc1cc(-c2csc(N)n2)c(C)n1Cc1ccccc1 | 91%
63 | O=C(CSc1ccc(-c2ccc(F)cc2)nn1)Nc1ccc2c(c1)OCCO2 | 133% (active)
64 | CC(C)Nc1nnc(SCC(=O)/C=C2\N(C)c3ccccc3C2(C)C)s1 | 101%
65 | CCCC/S(C)=N/S(=O)(=O)c1ccc(C)cc1 (stereo unspecified) | 100%
66 | CC(=O)c1c(C)oc2ccc(NS(=O)(=O)c3ccccc3)cc12 | 101%
67 | O=C(CSc1n[nH]c(=O)n1-c1ccccc1)Nc1ccccc1C(F)(F)F | 102%
68 | Cc1cc(/C=C2/C(=N)N3C(=NC2=O)SN=C3S(C)(=O)=O)c(C)n1-c1ccccc1 | 96%
69 | O=C(O)c1cc(Cl)c(Cl)cc1C(=O)Nc1cccc2ncccc12 | 128% (active)
70 | CCCC(=O)N1c2ccccc2NC2=C(C(=O)CCC2)C1c1ccc(F)cc1 (stereo unspecified) | 100%
71 | Cc1ccccc1-n1c(C)cc(/C=C2\NC(=O)NC2=O)c1C | 57%
72 | N#C/C(=C\c1ccccc1C(F)(F)F)C(=O)Nc1ccccc1F | 97%

Row | Compound | binding response (% of control)
73 | Cc1cc(C)cc(NC(=O)NCc2ccccn2)c1 | 101%
74 | O=c1c(/C=N/O)coc2ccc(Cl)cc12 | 48% [inhibitor] (active)
75 | CC1CN(CC(=O)NC(C)c2ccccc2)CC(C)O1 (stereo unspecified) | 101%
76 | COCCNC(=O)c1ccccc1NS(=O)(=O)c1ccc(C)c([N+](=O)[O-])c1 | 101%
77 | CCOC(=O)c1cc(-c2nnc(-c3cc(OC)c(OC)c(OC)c3)o2)c(C)nc1C | 100%
78 | COC(=O)c1ccc(NC(=O)c2cc3c(CO)cnc(C)c3oc2=Nc2cccc(C(N)=O)c2)cc1 | 102%
79 | C#CC(C)(C)NC(=O)c1cnc(-c2ccccc2)nc1-c1ccccc1 | 105%
80 | Cc1ccc(-n2c(SCC(=O)N3c4ccccc4Sc4ccccc43)nnc2-c2ccncc2)cc1 | 97%
81 | Cc1nc2cc(S(=O)(=O)C(F)(F)F)ccc2s1 | 129% (active)
82 | O=C(Nc1cccc2ncccc12)C(Cl)(Cl)Cl | 101%
83 | O=C(c1ccco1)N1CCN(c2cccc(Cl)c2)CC1 | 2% [inhibitor] (active)
84 | CCOc1ccccc1CNS(=O)(=O)c1cc(-c2cc(C)no2)ccc1C | 96%
85 | O=C(c1cccc([N+](=O)[O-])c1)N1CCN(C(=O)c2ccco2)CC1 | 100%
86 | O=C(CCn1nnc2ccccc2c1=O)N[C@@H](Cc1c[nH]c2ccccc12)C(=O)O | 98%
87 | CC1CCN(c2ccc([N+](=O)[O-])cc2C(N)=O)CC1 | 100%
88 | Cc1ccc(CC2C(=O)N(c3ccc(F)cc3)C(=O)C2C)cc1 (stereo unspecified) | 99%
89 | O=C(Nc1ccn(Cc2ccccc2)n1)c1n[nH]c([N+](=O)[O-])c1Cl | 99%
90 | COc1ccc(NC(=O)Cn2nnc(C(=O)NCCc3ccc(OC)c(OC)c3)c2N)cc1 | 2% [inhibitor] (active)
91 | CC1CCC(NC(=O)c2ccc(N3CCCC3=O)cc2)CC1 (stereo unspecified) | 104%
92 | COc1ccc(N(C(=O)c2snc(C(N)=O)c2N)C(C(=O)NC2CCCC2)c2ccco2)cc1OC (stereo unspecified) | 101%
93 | CCO[C@@H]1OC(C(=O)N2CCOCC2)=C[C@H](C)[C@H]1CCCO | 99%
94 | Cc1cccc(OCCNC(=O)CSc2ccc(C(F)(F)F)cc2[N+](=O)[O-])c1 | 133% (active)
95 | CC1(C)Cc2cccc(OCC(=O)NCc3ccccc3)c2O1 | 100%
96 | O=C1Nc2ccc(Br)cc2/C1=N/N=C/C1=C(N2CCOCC2)C(=C\c2ccccc2)/CC1 | 45% [inhibitor] (active)
